# Experimental data taken from PubChem BioAssay AID504466 (National Center for Advancing Translational Sciences (NCATS), 2011).
# Out of some 330,000 compounds screened, about 4,200 (1.3%) were called active. A call without a number means that no potency is given here. Inconclusive results (about 6%) are left out. The sample holds actives, similar compounds and a random draw of the others, so the mix is not that of the screen. The call rests on the fitted dose curve; in most records, active means well fitted activation curve with a large enough effect; inconclusive means small, poorly fitted or top-dose-only effect; inactive means no such curve, though single readings can be large or run the other way.
# Experiment: qHTS screen for small molecules that induce genotoxicity in human embryonic kidney (HEK293T) cells expressing luciferase-tagged ELG1; further: nearly all actives have a fitted effect of over 60% in size
# Details: HEK293T ELG1-luciferase reporter, luminescence, 16 h; series mostly up to 46 µM
# Procedure, shortened: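 HEK293T cells expressing luciferase-tagged ELG1 were treated with compound or DMSO for 16 hr at 37°C. Luciferase activity was then read after 30 min with ONE-Glo at room temperature; rising signal flags genetic stress.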
# Potency means the concentration at half of the fitted maximal effect.
row,Compound,Potency
1,CC[C@]12c3[nH]c4ccc(Cl)cc4c3CCN1C(=O)[C@@H](CC(=O)NCCCOC)C[C@@H]2C(=O)N1CCN(C(=O)c2ccco2)CC1,inactive
2,CCC(C)N(C(=O)CSc1ncnc2c1cnn2-c1ccccc1)C1CCS(=O)(=O)C1 (stereo unspecified),inactive
3,COc1cc(SC)ccc1C(=O)N(Cc1ccccc1)c1ccccc1,inactive
4,COc1cc(OC)c(C(=O)NNC(=O)c2ccccc2-n2cccc2)cc1OC,inactive
5,Cc1ccc(-c2noc(CSc3nnc(-c4ccncc4)n3-c3ccc(F)cc3)n2)cc1,inactive
6,C/C(=N\NC(=O)c1ccoc1C)c1ccccc1O,18.3 µM (active)
7,O=C(COC(=O)c1ccccc1O)NCc1ccco1,inactive
8,COc1ccc(-c2cc(C(=O)NCCCn3ccnc3)no2)cc1,inactive
9,CCS(=O)(=O)Nc1cccc(-c2cc(-c3ccccc3)c3cc(C)ccc3n2)c1,inactive
10,CC(=O)Nc1ccc(NC(=O)COC(=O)C2CCC(C(C)(C)C)CC2)cc1 (stereo unspecified),inactive
11,N#CC(=C1SC=CS1)c1nc(-c2ccccc2)cs1,5.8 µM (active)
12,COC(=O)CCNc1ccc2c(c1)OCCO2,9.2 µM (active)
13,CN[C@H](C(=O)NC[C@H]1O[C@@H](n2cnc3c(N)ncnc32)[C@H](O)[C@@H]1O)[C@@H](C)OCc1ccccc1,inactive
14,Cc1ccc(C(=O)c2c(NC(=O)c3ccccc3)sc(C)c2C)cc1,inactive
15,COc1ccc(-n2nnnc2CNC(=O)c2ccc3ccccc3c2)cc1,inactive
16,CCCc1cc(=O)oc2c(C)c(OCC(=O)N3CCC(C(=O)O)CC3)ccc12,inactive
17,COc1ccc(NS(=O)(=O)c2ccc3oc(SCC(N)=O)nc3c2)cc1,inactive
18,O=C(OCC(=O)N1CCCC1)c1ccco1,inactive
19,Cc1ccc(C(=O)OCC(=O)N2CCCCCC2)cc1S(=O)(=O)N1CCOCC1,inactive
20,COc1ccccc1N(CC(=O)Nc1ccc(C)cc1Cl)S(=O)(=O)c1cccs1,inactive
21,O=C(NCc1cccnc1)c1cccc(-c2cc3ccccc3oc2=O)c1,inactive
22,COc1ccc2c(CC(=O)NNC(=O)c3ccccc3F)coc2c1,inactive
23,CC(C)(C)OC(=O)C1=C(CO)CS[C@@H]2[C@H](NC(=O)Cc3ccccc3)C(=O)N12,inactive
24,O=C1CN(C(=O)COC(=O)/C=C/c2ccc(F)cc2)c2ccccc2N1,inactive
25,Cc1ccc(C2(C)NC(=O)N(CC(=O)N3CC(=O)Nc4ccccc43)C2=O)cc1 (stereo unspecified),inactive
26,CN(Cc1cnccn1)C(=O)c1cc(COc2cccc(C(F)(F)F)c2)on1,inactive

row,Compound,Potency
1,Cn1c(SCC(=O)N2CCCC2)nnc1-c1cccs1,inactive
2,O=C(COC(=O)/C=C/c1cccc(Cl)c1)NCc1cccs1,inactive
3,Oc1cccc2ccc(/C=C/c3ccc(Br)s3)nc12,20.6 µM (active)
4,CN1CCN(c2ccc(NC(=O)c3ccccc3)cc2)CC1,10.3 µM (active)
5,Cc1ncc(CC(=O)n2cc(C(=O)c3cc(Cl)ccc3O)cn2)s1,inactive
6,CCCCCCCCC(=O)NCCOc1ccccc1,inactive
7,O=C(NCC#CCSc1nnc(-c2cccc3ccccc23)o1)c1cccs1,inactive
8,Cc1nn(C)cc1N1C(=O)c2cccc3c(N)ccc(c23)C1=O,inactive
9,CCc1c(C)nc2cc(-c3cccs3)[nH]n2c1=O,20.6 µM (active)
10,COc1ccc(CC(=O)N[C@@H]2c3cc(OC)c(OC)cc3C[C@H]2OCc2ccccc2)cc1,inactive
11,Cc1noc(C)c1-c1ccc2ncnc(NC(C)c3ccco3)c2c1 (stereo unspecified),16.4 µM (active)
12,Cc1ccc2nc(-c3ccc(NC(=O)CN(C)S(=O)(=O)c4ccccc4)cc3)sc2c1,5.8 µM (active)
13,Brc1ccccc1/C=N/Nc1nc2ccccc2o1,11.6 µM (active)
14,CC(C)n1cnc2c(NCc3ccccc3)cc(OCC3CCN(C)CC3)cc21,inactive
15,CC(=O)Nc1ccc(/C=C/C(=O)c2ccccc2)cc1,16.4 µM (active)
16,CC(C)Cc1cc(C(=O)Nc2cc(Br)ccc2O)no1,8.2 µM (active)
17,Cc1cc(C)nc(Nc2ncn[nH]2)n1,inactive
18,CCCc1cc(=O)[nH]c(SCC(=O)Nc2ccc(C(=O)Nc3ccccc3OC)cc2)n1,inactive
19,COc1ccc(C2=NN(c3nc4ccccc4s3)C(=O)C2)cc1,inactive
20,CC(=O)c1cccc(OCC(=O)OCC(=O)Nc2cc(S(=O)(=O)N3CCCCC3)ccc2C)c1,inactive
21,c1csc(-c2cn3c(n2)SCC3)c1,inactive
22,COc1ccc(C(=O)Nc2ccccc2C(=O)NCc2ccco2)cc1,inactive
23,COc1ccc2sc(-c3ccc(N(C)C)cc3)c(-c3ccc4cc[nH]c4c3)c2c1,inactive
24,O=C(COC(=O)c1cccc(Cl)c1)NC(=O)NCc1ccccc1,inactive
25,O=C(COC(=O)c1ccc(F)cc1)Nc1ccc2c(c1)OCO2,inactive
26,CCc1noc(C)c1C(=O)Nc1nc(-c2ccccc2)cs1,inactive

row,Compound,Potency
1,O=C(CN1C(=O)NC2(CCCCCC2)C1=O)NCc1ccc(F)cc1,inactive
2,O=C(Nc1ncccc1O)c1ccc(C(=O)c2ccccc2)cc1,18.3 µM (active)
3,O=C(CNC(=O)c1ccccc1F)c1ccc(Br)cc1,5.17 µM (active)
4,COc1ccc(NC(=O)c2sc(N)nc2-c2ccccc2)cc1,inactive
5,O=C(O)c1ccccc1C(=O)Nc1nc(-c2ccccc2)cs1,inactive
6,O=C(CN1CCN(c2ccccn2)CC1)N1CCc2ccccc21,inactive
7,Nc1c(-c2ccc(F)cc2)cnc2ncnn12,inactive
8,COc1ccc(COC(=O)c2n[nH]c3ccccc23)cc1F,14.6 µM (active)
9,CN1C(=O)[C@H]2[C@@H](/C=C/c3ccccc3)N3C(=O)CN(Cc4ccc(-c5ccccc5)cc4)C(=O)[C@@]3(C)[C@H]2C1=O,inactive
10,O=C(Nc1ccccc1)c1ccc2c(c1)OCCCO2,0.517 µM (active)
11,CCN(CC)c1ccc(/C=N/NC(=O)CNC(=O)c2cccnc2)cc1,inactive
12,CCCc1cc(=O)oc2c(C)c(OCC(=O)Nc3ccccn3)ccc12,5.17 µM (active)
13,COC(=O)c1ccc(CSc2nc3cc(Cl)ccc3o2)cc1,inactive
14,O=C1[C@@H](c2ccccc2)[C@@H](c2ccccc2)N1c1cccnc1,inactive
15,Cc1ccc(C(=O)NNC(=O)CSc2nnc3ccccn23)cc1,inactive
16,Cn1c(=O)n(C)c2cc(NS(=O)(=O)c3ccc(F)cc3)ccc21,18.3 µM (active)
17,COC(=O)C1=C(C)N(Cc2ccccc2)C(=NCCCOC(C)C)N[C@H]1c1ccccc1,inactive
18,CCOC(=O)C1CCCN(C(=O)CSc2nnc3nc(C)cc(C)n23)C1 (stereo unspecified),inactive
19,CCOC(=O)c1cc2cc(C)ccc2[nH]1,20.6 µM (active)
20,CCC1CCCCN1C(=S)NC(=O)c1ccco1 (stereo unspecified),inactive
21,Cc1ccc(-c2noc(-c3ccccc3C(=O)NCC3CCCO3)n2)cc1 (stereo unspecified),inactive
22,C/C(=N\NC(=O)Cc1ccc(F)cc1)c1ccc(F)cc1,inactive
23,C[C@H](CO)N1C[C@H](C)[C@@H](CN(C)S(=O)(=O)c2ccc(F)cc2)Oc2ccc(NC(=O)CCC(F)(F)F)cc2C1=O,inactive
24,Cc1ccc(Cl)cc1NC(=O)c1ccccn1,inactive
25,Cc1ccc(C(=O)Nc2ccc(NC(=O)c3cccs3)cc2)c(C)c1,inactive
26,O=C(CCCOc1ccccc1)NNC(=O)c1ccc(Cl)cc1,inactive

row,Compound,Potency
1,COc1ccc(-c2sc3ccccc3c2-c2ccc(OCCN3CCOCC3)cc2)cc1,inactive
2,Cc1ccc(-c2cc(C(=O)N3CCc4ccccc4C3)no2)cc1,inactive
3,CCN(CC)Cc1cc(C(C)=O)ccc1O,inactive
4,CC(C)(C)OC(=O)C[C@@H]1C/C=C\C[C@H](CC(=O)N[C@@H](CO)Cc2ccccc2)C(=O)N[C@H](Cc2ccccc2)COC1=O,inactive
5,Cc1cccc(-n2ncc3c(=O)[nH]c(SCC(=O)Nc4cc(C)on4)nc32)c1,inactive
6,CN1C(=O)c2cccc3c(N)ccc(c23)C1=O,inactive
7,COc1cc(/C=N\Nc2nc(-c3cccs3)c(NC(C)=O)s2)ccc1O,inactive
8,Cc1ccc(C(=O)OCC(=O)NCc2cc(C)c(O)c(C)c2)cc1S(=O)(=O)N1CCCCC1,inactive
9,CCN(c1ccccc1)S(=O)(=O)c1ccc(C(=O)Nc2ccccc2OC)cc1,inactive
10,CC(C)(C)OC(=O)C[C@@H]1C/C=C\C[C@@H](CC(=O)N[C@H](CO)Cc2ccccc2)C(=O)NC[C@@H](c2ccccc2)OC1=O,inactive
11,c1ccc(CCN2CN=C(Nc3nc4ccccc4o3)NC2)cc1,18.4 µM (active)
12,Cc1c(C(=O)Nc2cccc(S(=O)(=O)N3CCOCC3)c2)oc2ccccc12,inactive
13,Cc1ccc2cc(/C=N/NC(=O)[C@@H]3CCCN3)c(Cl)nc2c1,inactive
14,CCN(CC(=O)NC(C)C)C(=O)c1cc(S(=O)(=O)N2CCCCC2)ccc1N1CCCCC1,inactive
15,CC(C)C(=O)Nc1ccc2oc(=O)ccc2c1,inactive
16,Clc1ccc(-c2csc(-c3ccncc3)n2)cc1,inactive
17,C[C@H]1CN([C@@H](C)CO)C(=O)Cc2cc(NS(C)(=O)=O)ccc2O[C@@H]1CN(C)CC1CC1,inactive
18,COC(=O)c1cc(OC)c(OC)cc1NC(=O)CSc1ccc(C)cc1,inactive
19,O=C(Nc1ccn(Cc2ccccc2F)n1)c1ccc(COc2ccc(Cl)cc2Cl)o1,inactive
20,Cc1noc(C)c1S(=O)(=O)N(C)C[C@H]1Oc2ccc(NC(=O)C3CC3)cc2C(=O)N([C@H](C)CO)C[C@@H]1C,inactive
21,O=C(CSCc1ccc(Cl)cc1)N1CCN(Cc2ccc3c(c2)OCO3)CC1,inactive
22,CN(C)C(=O)CCc1ccc2c3c([nH]c2c1)[C@]1(C)[C@@H](C(=O)N2CCCCC2)C[C@H](CC(=O)NCCC2=CCCCC2)C(=O)N1CC3,inactive
23,C=CCn1c(SCc2c(C)noc2C)nc2sc3c(c2c1=O)CCC(C)C3 (stereo unspecified),inactive
